Data on twelve compounds can be found in PubChem BioAssay (NCATS).

Structures are written as SMILES. Values joined by “and” are separate entries in the source; they are usually repeats but may differ in a detail not shown here. Equal values may be shown once. Results filed as inconclusive are left out. Active and inactive are the calls of the source. Unless noted, calls come from the whole dose curve; as a rule, active = well fitted curve in the direction sought with a large enough effect; inconclusive = small, poorly fitted or top-dose-only effect, or another doubt; inactive = no such curve, though single readings can be large; an effect the other way counts as inactive or inconclusive.

The nature of assay [1]: Primary qHTS for inhibitors of nuclear receptor binding SET domain protein 2 (NSD2) in an RCH-ACV wild type WT cells (2C) (AID 1645877). For activity change, negative = cell killing: % is set by controls: 0 for no effect and ±100 for the full control effect. Note: nearly all actives have a fitted effect of over 70% in size. Note: potency is the fitted concentration of half-maximal effect.
A short description of assay [2]: Viability counterscreen for antagonist of constitutive androstane receptor (CAR) against the NCATS DSHEA and TCM libraries (AID 1794837).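 Note: compound exposure lasted 24 h before viability reading; 0% is about no effect.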 The method in brief: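 Cells: HepG2 line carrying CYP2B6 reporter and hCAR, seeded and attached 5 h. Then pin-transferred test substances plus agonist CITCO at 48 uM final; 24 h incubation; fluorogenic viability reagent, 1 h.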

The nature of assay [3]: Viability counterscreen for agonist of constitutive androstane receptor (CAR) against the NCATS DSHEA and TCM libraries (AID 1794838).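 Note: HepG2 cells with CYP2B6 reporter and hCAR plus 0.75 µM PK11195 antagonist; 0% is about no effect.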 The essentials:
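Cell health was measured as CellTiter-Fluor signal in HepG2-CYP2B6-hCAR cells treated for 24 h with substances alongside the hCAR antagonist PK11195 (0.75 uM final).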
In general terms: The purpose of a counterscreen is to sort out artefacts and off-target activity.

Assay [4] addresses Nuclear receptor subfamily 1 group I member 3 (Homo sapiens) (UniProt Q14994). Description: Primary qHTS for agonist of constitutive androstane receptor (CAR) against the NCATS DSHEA and TCM libraries (AID 1794839).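 Note: HepG2 cells expressing human CAR with a CYP2B6 reporter plus PK11195 antagonist; luciferase reporter luminescence read with ONE-Glo; 0% is about no effect.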 The method in brief:
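qHTS, agonist mode: HepG2-CYP2B6-hCAR, 2,500 cells/well, 5 h attach; cpds + PK11195 0.75 µM final; 24 h, 37 °C, 5% CO2. Readouts: CellTiter-Fluor (405/540 nm), then ONE-Glo luminescence.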

Assay [5] in a line: HepG2 viability counterscreen (readout 2: ATP content) against the NCATS DSHEA and TCM libraries (AID 1794840). Note: 0% is about no effect. The method in brief:
(§1)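 Same wells read twice: first fluorescence from cleaved GF-AFC substrate (25 uM final, 30 min, 37C) for live-cell protease, then CellTiter-Glo luminescence after 30 min at room temperature for ATP. HepG2 cells were exposed ~24 h to substances.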

Assay [6] in a line: HepG2 viability counterscreen (readout 1: protease activity) against the NCATS DSHEA and TCM libraries (AID 1794841).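 Note: cells exposed to compounds for about 24 h before the protease read; 0% is about no effect.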 The method in brief:
as §1

Assay [7] has as its target Phospholipid hydroperoxide glutathione peroxidase GPX4 (Homo sapiens) (UniProt P36969). Description: Primary qHTS Assay for Inhibitors of Recombinant Selenoprotein Glutathione Peroxidase 4 (GPX4) (AID 1845192). Note: % is set by controls: 0 for no effect and ±100 for the full control effect; nearly all actives have a fitted effect of over 65% in size. The essentials:
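NADPH consumption followed by fluorescence at 340/450 nm, t=0 and after 15 min at room temperature. Reaction started with cumene hydroperoxide (0.5 mM final) after 30 min compound–GPX4 preincubation; final 200 nM GPX4, 100 nM GR, 1 mM GSH, 0.5 mM NADPH.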
A general note: qHTS replaces the single test concentration by a dilution series.

Assay [8] addresses Luciferin 4-monooxygenase (Photinus pyralis) (UniProt P08659). Description: Primary firefly luciferase (FLuc) qHTS assay for identification of artifact compounds. (AID 1845220).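 For activity change, negative = inhibition: plate controls were DMSO vehicle for no effect and no enzyme for full effect.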 Note: nearly all actives have a fitted effect of over 60% in size. The method in brief:
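Compounds sat 15 min at room temperature with 10 uM luciferin and 10 uM ATP (pH 7.6 Tris acetate). Firefly luciferase (10 nM final) was then added, and luminescence was read 5 min later. Data normalized to no-enzyme and DMSO controls were Hill-fitted.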

Assay [9] in a line: Primary fluorescence-based thiol-reactive (MSTI) qHTS assay for identification of artifact compounds. (AID 1845221).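 For activity change, negative = thiol reactive: thiol-reactive compounds lower the probe fluorescence signal.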 Note: nearly all actives have a fitted effect of over 65% in size. Note: potency is the fitted concentration of half-maximal effect. The method in brief:
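One-hour, room-temperature, dark incubation of compound with 4 uM MSTI in PBS (pH 7.4, 2% DMSO) precedes a fluorescence read at 525 nm excitation, 598 nm emission; Hill-equation fitting yields concentration-response values.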

Assay [10] deals with Nanoluciferase (engineered Oplophorus gracilirostris luciferase). Kind of assay: Primary Nanoluciferase (NLuc) qHTS assay for identification of artifact compounds. (AID 1845222).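 Note: 0% = DMSO and -100% = no enzyme.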 The method in brief:
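Luminescence from secreted NLuc (filtered, 1:55-diluted S16 cell medium) read 5 min after Nano-Glo substrate; compounds preincubated 15 min, RT. Hill fits of inhibition normalized to DMSO and no-enzyme.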

Assay [11] is described as follows: Primary redox qHTS assay for identification of artifact compounds. (AID 1845223).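 Note: 0% = DMSO and 100% = reference compound.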 The essentials: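 Redox-cycling detection via DTT (250 uM final) oxidation coupled to Amplex Red (25 uM)/HRP (250 mU/mL) in HBSS. 15 min preincubation plus 30 min after DTT, room temperature. Ex/Em 525/598 nm; 4-parameter Hill fit against DMSO and 10 uM DA3003.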
The target in assay [12] is Cytochrome P450 3A4 (Homo sapiens) (UniProt P08684). Kind of assay: qHTS for inhibitors of CYP3A4 against the NCATS DSHEA and TCM libraries (AID 1919971).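 Note: % is set by controls: 0 for no effect and ±100 for the full control effect; inhibition lowers luminescence from luciferin made by CYP3A4.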 The method in brief: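 Concentration-response screening with isoform-matched pro-luciferin substrates. The CYP reaction was initiated by NADPH regenerating solution and ran 30-45 min in darkness at room temperature.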
Cytochrome P450 3A4 (Homo sapiens), sequence (P08684 whole entry, looked up, canonical isoform): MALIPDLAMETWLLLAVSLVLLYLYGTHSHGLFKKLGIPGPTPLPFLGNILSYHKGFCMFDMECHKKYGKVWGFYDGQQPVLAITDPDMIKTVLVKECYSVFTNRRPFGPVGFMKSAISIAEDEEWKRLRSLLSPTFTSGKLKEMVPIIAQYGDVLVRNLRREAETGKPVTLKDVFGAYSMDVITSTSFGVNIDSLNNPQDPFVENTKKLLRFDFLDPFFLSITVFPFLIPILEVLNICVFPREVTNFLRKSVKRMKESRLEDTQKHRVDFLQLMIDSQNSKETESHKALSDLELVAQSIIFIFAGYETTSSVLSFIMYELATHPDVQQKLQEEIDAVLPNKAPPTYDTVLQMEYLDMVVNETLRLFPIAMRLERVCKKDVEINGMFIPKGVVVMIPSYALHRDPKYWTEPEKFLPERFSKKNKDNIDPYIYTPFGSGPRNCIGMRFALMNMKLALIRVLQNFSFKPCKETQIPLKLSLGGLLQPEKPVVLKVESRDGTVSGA

The nature of assay [13]: NCATS anti-infectives library activity on HEK293 viability as a counter-qHTS vs the C. elegans viability qHTS (AID 1745854).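 Note: HEK293 cells exposed to compounds for 24 hr before the viability read; % is set by controls: 0 for no effect and ±100 for the full control effect.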 The method in brief: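 Counter-screen for cytotoxicity: HEK293, 24 hr, 37C, compounds up to 41.7 uM final (a dilution series, 1:5). Readout CellTiter-Glo luminescence, 10 min RT. Digitonin control, 83.3 uM final.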
Assay [14] deals with Glutathione peroxidase 1 (Homo sapiens) (UniProt P07203). Kind of assay: Primary qHTS Assay for Inhibitors of Recombinant Selenoprotein Glutathione Peroxidase 1 (GPX1) (AID 1845191). For activity, negative = inhibition: % is set by controls: 0 for no effect and ±100 for the full control effect. Note: nearly all actives have a fitted effect of over 65% in size. The method in brief:
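NADPH consumption tracked by fluorescence at 340/450 nm between t=0 and t=15 min, room temperature. Final mix: 10 nM GPX1, 100 nM glutathione reductase, 1 mM GSH, 0.5 mM NADPH, 0.5 mM cumene hydroperoxide, 0.01% BSA; 30 min compound–enzyme preincubation.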

Assay [15] in a line: NCATS anti-infectives library activity on the primary C. elegans qHTS viability assay (AID 1745855; calls by dose curve; note: potency is the fitted concentration of half-maximal effect). The essentials:
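GFP read-out by 488 nm laser cytometry at day 0, 3 and 7, gated on object perimeter, area and peak intensity, scored viability of PE254-GFP-FLuc worms exposed to compound in S medium with bacterial capsules at 21 °C.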

Assay [16] deals with Catechol O-methyltransferase (Homo sapiens) (UniProt P21964). Description: Confirmatory Screen for Target Class Profiling of Small Molecule Inhibitors of Methyltransferases (AID 1745852; calls by dose curve; note: potency is the fitted concentration of half-maximal effect). The conditions noted are these: MTase-Glo luminescence, SAH detection, recombinant enzyme; measured here: COMT max response; stronger effect = lower value.
Catechol O-methyltransferase (Homo sapiens), sequence (P21964 whole entry, looked up): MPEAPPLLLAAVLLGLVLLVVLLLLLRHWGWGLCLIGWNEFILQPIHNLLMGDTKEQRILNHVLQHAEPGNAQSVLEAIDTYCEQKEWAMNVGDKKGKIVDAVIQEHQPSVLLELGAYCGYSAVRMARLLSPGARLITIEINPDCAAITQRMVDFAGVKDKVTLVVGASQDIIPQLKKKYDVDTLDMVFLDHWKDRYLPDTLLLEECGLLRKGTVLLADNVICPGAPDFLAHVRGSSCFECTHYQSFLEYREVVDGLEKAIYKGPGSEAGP
Assay [17] concerns the target Guanidinoacetate N-methyltransferase (Homo sapiens) (UniProt Q14353). The assay is described as above. The conditions noted are these: activity change, negative = inhibition: at 57.3 µM (top of the series) unless noted.
Assay [18] has as its target Nicotinamide N-methyltransferase (Homo sapiens) (UniProt P40261). The assay is described as above. The conditions noted are these: MTase-Glo luminescence, SAH detection, recombinant enzyme; measured here: NNMT max response; stronger effect = lower value.
Assay [19] has as its target Phenylethanolamine N-methyltransferase (Homo sapiens) (UniProt P11086). Described as above. The conditions noted are these: MTase-Glo luminescence, SAH detection, recombinant enzyme; measured here: PNMT max response; stronger effect = lower value.

Phospholipid hydroperoxide glutathione peroxidase GPX4 (Homo sapiens), sequence (P36969 whole entry, looked up): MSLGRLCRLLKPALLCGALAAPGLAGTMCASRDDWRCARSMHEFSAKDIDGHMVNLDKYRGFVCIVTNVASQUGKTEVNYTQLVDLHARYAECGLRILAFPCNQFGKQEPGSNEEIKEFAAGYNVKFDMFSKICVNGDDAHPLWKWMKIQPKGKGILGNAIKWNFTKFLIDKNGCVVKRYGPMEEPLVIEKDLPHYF
Glutathione peroxidase 1 (Homo sapiens), sequence (P07203 whole entry, looked up): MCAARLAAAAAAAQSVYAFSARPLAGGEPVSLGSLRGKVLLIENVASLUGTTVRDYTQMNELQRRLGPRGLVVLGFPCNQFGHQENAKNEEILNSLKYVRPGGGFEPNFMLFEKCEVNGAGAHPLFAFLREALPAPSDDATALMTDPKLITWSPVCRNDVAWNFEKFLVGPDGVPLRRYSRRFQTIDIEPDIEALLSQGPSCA
Nuclear receptor subfamily 1 group I member 3 (Homo sapiens), sequence (Q14994 whole entry, looked up): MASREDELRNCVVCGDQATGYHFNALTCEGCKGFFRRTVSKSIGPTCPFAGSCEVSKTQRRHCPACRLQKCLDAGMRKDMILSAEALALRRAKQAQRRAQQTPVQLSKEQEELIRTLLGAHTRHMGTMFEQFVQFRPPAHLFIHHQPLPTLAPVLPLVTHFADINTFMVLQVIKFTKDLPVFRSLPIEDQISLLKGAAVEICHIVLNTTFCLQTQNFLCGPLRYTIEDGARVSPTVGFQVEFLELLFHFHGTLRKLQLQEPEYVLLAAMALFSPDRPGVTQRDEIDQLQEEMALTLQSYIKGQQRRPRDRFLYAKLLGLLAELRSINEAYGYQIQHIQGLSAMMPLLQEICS
Phenylethanolamine N-methyltransferase (Homo sapiens), sequence (P11086 whole entry, looked up): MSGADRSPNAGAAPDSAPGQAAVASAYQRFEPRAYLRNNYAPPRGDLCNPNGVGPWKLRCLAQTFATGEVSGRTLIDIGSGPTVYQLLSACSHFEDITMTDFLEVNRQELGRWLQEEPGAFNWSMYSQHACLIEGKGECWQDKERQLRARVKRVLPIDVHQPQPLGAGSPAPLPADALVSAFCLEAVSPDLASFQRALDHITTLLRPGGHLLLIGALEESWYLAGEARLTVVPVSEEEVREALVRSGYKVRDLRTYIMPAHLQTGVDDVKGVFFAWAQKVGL
Nicotinamide N-methyltransferase (Homo sapiens), sequence (P40261 whole entry, looked up): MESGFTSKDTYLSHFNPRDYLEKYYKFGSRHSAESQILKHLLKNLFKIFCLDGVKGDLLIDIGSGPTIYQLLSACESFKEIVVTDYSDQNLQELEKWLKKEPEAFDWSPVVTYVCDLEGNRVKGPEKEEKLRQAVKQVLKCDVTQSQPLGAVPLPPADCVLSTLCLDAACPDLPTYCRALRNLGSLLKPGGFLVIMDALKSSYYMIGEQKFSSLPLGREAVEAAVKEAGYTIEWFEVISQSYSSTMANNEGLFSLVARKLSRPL

With `CC(C)=CCC[C@](C)(O[C@@H]1O[C@H](CO[C@@H]2O[C@H](CO)[C@@H](O)[C@H](O)[C@H]2O)[C@@H](O)[C@H](O)[C@H]1O)C1CC[C@]2(C)[C@@H]1[C@H](O)CC1[C@@]3(C)CC[C@H](O[C@@H]4O[C@H](CO)[C@@H](O)[C@H](O)[C@H]4O[C@@H]4O[C@H](CO)[C@@H](O)[C@H](O)[C@H]4O)C(C)(C)[C@@H]3CC[C@]12C` (stereo not given in full), the activity change, negative = cell killing in [1] was -25.5% [at 9.23 µM] (inactive). Further, the outcome in assay [2], in [4], in assay [5], in assay [6] and in [12] was “inactive” throughout. In assay [3], the activity change, negative = cytotoxicity was 3.8% [at 8.32 µM] (inactive). Further, in assay [7], the Potency result was “inactive”. Further, in [8], the activity change, negative = inhibition was -9.29% [at 11.6 µM] (inactive). The activity change, negative = thiol reactive in assay [9] is 44.5% [at 11.5 µM] (inactive). The activity, negative = inhibition in [10] is 0.108% [at 11.6 µM] (inactive). Moreover, the redox activity (% of DA3003) in assay [11] was 5.05% [at 11.5 µM] (inactive).

Take `Cc1ccc(NC(=O)C(=O)NC2CC(C)(C)NC(C)(C)C2)cc1`: the Potency result in assay [1], in assay [13], in [14], in [7], in [8] and in [9] was “inactive” in each case. Moreover, the Potency result in assay [10] and in assay [11] was “inactive” in each case.

For the compound `CC(C)C[C@H](CC(=O)NO)C(=O)N[C@@H](Cc1ccc2ccccc2c1)C(=O)N[C@@H](C)C(=O)NCCN`, the Potency result in assay [1], in assay [13], in [14], in assay [7], in [8] and in [9] was “inactive” throughout. In addition, the Potency entry in assay [10] and in [11] was “inactive” each time.

Take `O=C(N/N=C/c1ccc(O)c(O)c1)c1cc2ccccc2cc1O`: the Potency in assay [1] was 5.41 µM (active); in assay [15], 20.5 µM (active); in [9], 0.707 µM (active). Besides, the Potency entry in assay [13], in assay [14], in [7], in [8], in assay [10] and in assay [11] was “inactive” throughout.

Turning to `C[C@@]1(O)[C@H](O)[C@@H](CO)O[C@H]1n1ccc(N)nc1=O`, the Potency in [1] is 23 µM (active). In addition, the Potency result in assay [13], in assay [14], in [7], in assay [8], in assay [9] and in assay [10] was “inactive” each time. The Potency result in [11] is “inactive”.

Turning to `CN[C@H](CC(C)C)C(=O)N[C@H]1C(=O)N[C@@H](CC(N)=O)C(=O)N[C@H]2C(=O)N[C@H]3C(=O)N[C@H](C(=O)N[C@H](C(=O)O)c4cc(O)cc(O)c4-c4cc3ccc4O)[C@H](O[C@H]3C[C@](C)(N)[C@@H](O)[C@H](C)O3)c3ccc(c(Cl)c3)Oc3cc2cc(c3O[C@@H]2O[C@H](CO)[C@@H](O)[C@H](O)[C@H]2O[C@H]2C[C@](C)(NCc3ccc(-c4ccc(Cl)cc4)cc3)[C@@H](O)[C@H](C)O2)Oc2ccc(cc2Cl)[C@H]1O`, the Potency result in assay [1], in assay [13], in [14], in [7], in assay [9] and in [10] was “inactive” each time. Moreover, the Potency result in assay [11] is “inactive”.

As to `CC1CC[C@]2(C(=O)O)CC[C@]3(C(=O)O)C(=CCC4[C@@]5(C)CC[C@H](OC6OC(C)C(O)C(OC7OC(CO)C(O)C(O)C7O)C6O)C(C)(C)C5CC[C@]43C)C2C1C` (stereo not given in full), the Potency result in assay [1], in assay [14], in assay [7], in assay [8], in assay [10] and in assay [11] was “inactive” in each case. For the same compound, the outcome in [2], in [3], in assay [4], in assay [5], in assay [6] and in assay [12] was “inactive” throughout.

As to `O=C(/C=C/c1cccc(S(=O)(=O)Nc2ccccc2)c1)NO`, the Potency in assay [1] was 252 nM (active) and 332 nM (active). Besides, the Potency result in assay [13], in assay [14], in assay [7], in assay [8], in assay [10] and in assay [11] was “inactive” in each case.

For `Cc1cc(C)c(Nc2ccnc(Nc3ccc(C#N)cc3)n2)c(C)c1`, the Potency in assay [1] was 4.09 µM (active); in assay [15], 5.15 µM (active). The Potency result in [14], in assay [7], in [8], in assay [9], in assay [10] and in [11] was “inactive” in each case.

Consider `OC[C@H]1O[C@@H](OC[C@H]2O[C@@H](OC/C=C/c3ccccc3)[C@H](O)[C@@H](O)[C@@H]2O)[C@@H](O)[C@@H]1O`, for which the Potency result in assay [1], in assay [14], in assay [7], in assay [8] and in [11] was “inactive” throughout. The outcome in assay [2], in assay [4], in [5], in [6] and in [12] was “inactive” each time. Besides, in assay [9], the Potency was 10.3 µM (active).

With `CC(=O)O[C@H]1CC(C)(C)CC2[C@@]13[C@H](O)C[C@]1(C)[C@@]2(CCC2[C@@]4(C)CC[C@H](O[C@@H]5OC[C@H](O[C@@H]6O[C@H](CO)[C@@H](O)[C@H](O)[C@H]6O[C@@H]6OC[C@@H](O)[C@H](O)[C@H]6O)[C@H](O)[C@H]5O[C@@H]5O[C@H](CO)[C@@H](O)[C@H](O)[C@H]5O)C(C)(C)C4CC[C@]21C)O[C@@H]3O` (stereo not given in full), in assay [1], the Potency is 1.09 µM (active). Moreover, the Potency entry in assay [14] and in [7] was “inactive” each time. The activity change, negative = inhibition in assay [8] was -0.127% [at 11.6 µM] (inactive). Also, the activity change, negative = thiol reactive in [9] was 93.4% [at 11.5 µM] (inactive). In addition, in assay [10], the activity, negative = inhibition was 2.06% [at 11.6 µM] (inactive).

Consider `Cc1cc(Nc2ccc(NC(=O)c3ccc(Nc4ccnc5ccccc45)cc3)cc2)nc(N)n1`, for which the Potency in [1] was 0.817 µM (active); in assay [17] it was 30.4 µM (active). For the same compound, the activity in assay [16] was -15.9%; in [18], -17.6%; in [19] it was -11.7%. In addition, the Potency entry in assay [7], in [8], in [10] and in assay [11] was “inactive” each time.
